The values that follow come from PubChem BioAssay.

Where “and” joins values, the source holds several entries; their conditions need not be identical. Equal values may be shown once. A number with no mark means an inactive call. Calls of active or inactive are those of the source.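 Rule for the calls, unless noted: active = z-score of at least 1.8 in each of two replicates, scored against plate mean and spread of sample wells; inactive = the rest.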

The target of assay [1] is Mitogen-activated protein kinase 7 (Homo sapiens) (UniProt Q13164). Briefly: Gal4-ERK5 driven luciferase induction – cell-based, HTS, primary screen (AID 1508626;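 active = luciferase signal above three times the same-plate solvent-only control wells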;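 note: luciferase driven by Gal4-ERK5 fusion binding five Gal4 sites before minimal TATA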). Conditions: HeLa Gal4-ERK5 transactivation, 18 h, at 5 µM, hits give high values.
Chain of Mitogen-activated protein kinase 7 (Homo sapiens) (Q13164 whole entry, looked up, the tested form may be a part): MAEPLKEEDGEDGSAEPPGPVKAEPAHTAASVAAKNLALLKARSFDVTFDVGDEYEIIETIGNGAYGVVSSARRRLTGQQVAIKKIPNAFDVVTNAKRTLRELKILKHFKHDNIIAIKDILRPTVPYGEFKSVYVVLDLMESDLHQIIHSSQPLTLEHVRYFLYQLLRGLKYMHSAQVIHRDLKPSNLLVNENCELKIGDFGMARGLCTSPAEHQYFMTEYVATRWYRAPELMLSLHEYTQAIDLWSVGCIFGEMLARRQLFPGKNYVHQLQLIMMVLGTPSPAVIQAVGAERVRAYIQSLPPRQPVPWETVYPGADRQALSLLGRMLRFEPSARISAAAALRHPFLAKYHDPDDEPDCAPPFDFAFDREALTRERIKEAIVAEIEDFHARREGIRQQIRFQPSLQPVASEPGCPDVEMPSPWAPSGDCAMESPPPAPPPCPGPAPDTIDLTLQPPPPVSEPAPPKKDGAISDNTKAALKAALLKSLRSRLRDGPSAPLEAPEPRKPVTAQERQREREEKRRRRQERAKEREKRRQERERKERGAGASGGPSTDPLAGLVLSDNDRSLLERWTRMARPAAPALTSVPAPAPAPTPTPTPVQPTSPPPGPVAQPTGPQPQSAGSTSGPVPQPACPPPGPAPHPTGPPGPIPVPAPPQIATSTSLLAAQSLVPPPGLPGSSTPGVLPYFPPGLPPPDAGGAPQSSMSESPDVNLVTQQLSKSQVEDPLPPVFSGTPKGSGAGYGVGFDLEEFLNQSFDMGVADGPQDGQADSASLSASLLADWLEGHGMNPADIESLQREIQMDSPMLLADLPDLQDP
Assay [2] is described as follows: galactose survival enhancers in mitochondrial complex I cybrids – cell-based, galactose medium, ATP luminescence, primary screen (AID 1645843).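 Note: positive z means more ATP and so rescue of galactose-driven cybrid death.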 Conditions: complex I mutant cybrid cells, 72 h, hits give high values.

As to `C[C@](N)(Cc1ccc(O)cc1)C(=O)O`, the luciferase signal in assay [1] is 60 AU. Also, the z-score in assay [2] is 0.71. In the case of `CCCCNc1c(C(=O)OCC)c(C)nc2c1cnn2CC`, the z-score in assay [2] was 0.17 and 0.34. With `Nc1c2c(nc3ccccc13)CCCC2O` (stereo not given), the luciferase signal in assay [1] is 36 AU. Also, the z-score in assay [2] was 0.445 and 0.48. Consider `CCOC(=O)C1=C(C)NC(C)=C(C(=O)OCC)C1c1ccccc1/C=C/C(=O)OC(C)(C)C`, for which the z-score in assay [2] is -1.98. With `Cc1ccc(C(C)C)cc2c(C)ccc1-2`, the luciferase signal in assay [1] was 128 AU.

As for `NS(=O)(=O)c1cc2c(cc1Cl)NC(C1CC3C=CC1C3)NS2(=O)=O` (stereo not given), the luciferase signal in assay [1] is 84 AU. Besides, in assay [2], the z-score is 0.71 and 0.55. With `CCN1CCC[C@H]1CNC(=O)c1c(O)c(Cl)cc(Cl)c1OC`, the z-score in assay [2] was 0.525 and -0.165 and 0.41.

With `O=c1cc(CO)occ1O`, the z-score in assay [2] was 1.06. Consider `CC(C(=O)O)c1ccc(C(=O)c2cccs2)cc1` (stereo not given), for which the luciferase signal in assay [1] was 92 AU. On the same count and under the same terms, with `O=C(Cn1ccnc1[N+](=O)[O-])NCCO` the figure was 76 AU; with `CN(C)C(=O)Nc1ccc(Cl)c(Cl)c1`, 260 AU (active); with `NC(=NCCCCCCN=C(N)/N=C(\N)Nc1ccc(Cl)cc1)/N=C(\N)Nc1ccc(Cl)cc1`, 32 AU.

Take `Cc1cc2c(C(C)C)c(O)c(O)c(C=O)c2c(O)c1-c1c(C)cc2c(C(C)C)c(O)c(O)c(C=O)c2c1O`: the luciferase signal in assay [1] is 28 AU. Also, the z-score in assay [2] is -1.29 and -0.705. For `COc1cc(N)c(Cl)cc1C(=O)NC1CCN(Cc2ccccc2)CC1`, in assay [1], the luciferase signal is 48 AU. For `CC(=O)[C@]1(O)Cc2c(O)c3c(c(O)c2[C@@H](O[C@H]2C[C@H](N)[C@H](O)[C@H](C)O2)C1)C(=O)c1ccccc1C3=O`, in assay [2], the z-score was -1.04 and -2.14. On to `NC/C=C/C(=O)O`, for which the luciferase signal in assay [1] is 96 AU. For the same compound, in assay [2], the z-score is 0.575.

Consider `COC(=O)Nc1nc2ccc(C(=O)c3cccs3)cc2[nH]1`, for which, in assay [2], the z-score was -0.685 and -1.18 and -0.46. Turning to `CNC1(C)C2CCC(C2)C1(C)C` (stereo not given), in assay [1], the luciferase signal is 108 AU. For the same compound, the z-score in assay [2] is 0.26 and 0.15. `C[N+]1(CCCCC[N+]2(C)CCCC2)CCCC1`: the luciferase signal in assay [1] is 108 AU. In assay [2], the z-score is 0.235. With `Nc1c2c(nc3c1CCC3)CCCC2`, the z-score in assay [2] is -0.465. Regarding `CCCCCCCCCCCCCCCCCCOCC(O)CO` (stereo not given), the luciferase signal in assay [1] is 152 AU. Still for that read-out and setting: with `C[C@@H]1CC[C@@]2(OC1)O[C@H]1C[C@H]3[C@@H]4CC[C@H]5C[C@@H](O)CC[C@]5(C)[C@H]4CC(=O)[C@]3(C)[C@H]1[C@@H]2C` the figure was 52 AU; with `O=c1[nH]cnc2nc[nH]c12`, 60 AU. As for `O=C1CC2(CCCC2)CC(=O)N1CCNCC1COc2ccccc2O1` (stereo not given), in assay [2], the z-score is 0.655 and -0.78.

Regarding `COc1ccc2[nH]cc(CCNC(C)=O)c2c1`, the luciferase signal in assay [1] is 68 AU. Moreover, the z-score in assay [2] is 0.52 and 0.205 and 0.655.

On to `Oc1cc(O)c2c(c1)O[C@H](c1ccc(O)c(O)c1)[C@H](O)C2`, for which the luciferase signal in assay [1] was 20 AU. Still for that read-out and setting: with `CC1(C)O[C@@H]2C[C@H]3[C@@H]4CCC5=CC(=O)CC[C@]5(C)[C@@]4(F)[C@@H](O)C[C@]3(C)[C@]2(C(=O)CCl)O1` the figure was 112 AU; with `COc1ccc2cc3[n+](cc2c1OC)CCc1cc2c(cc1-3)OCO2`, 64 AU. For `NC1CCN(c2cccc(Cl)n2)CC1`, the z-score in assay [2] is 0.81 and 0.31. As for `COc1cc(/C=C/C(=O)CC(=O)/C=C/c2ccc(O)c(OC)c2)ccc1O`, the luciferase signal in assay [1] is 44 AU.

Consider `COc1cc([C@H]2Oc3cc([C@H]4Oc5cc(O)cc(O)c5C(=O)[C@@H]4O)ccc3O[C@@H]2CO)ccc1O`, for which the luciferase signal in assay [1] was 64 AU. On to `CCCCCCCC/C=C\CCCCCCCC(=O)NCc1ccc(O)c(OC)c1`, for which the z-score in assay [2] is -1.29 and -1.24.
